Measured values from PubChem BioAssay (Tox21).
“And” between values parts separate entries of the source, which are not always exact repeats. Equal entries are not always repeated. A structure can be active in one record and inactive in another. The source made the active and inactive calls. A call without a number means that no potency is given here. The call rests on the fitted dose curve; in most records, active means well fitted inhibition curve with a large enough effect in the repeat runs (not every such curve was filed as active); inconclusive means weak or mixed curves; inactive means flat fitted curve, though single readings scatter.

What follows are compounds tested against Thyrotropin-releasing hormone receptor (Homo sapiens) (UniProt P34981) (assay: qHTS assay to identify small molecule antagonists of the thyrotropin-releasing hormone receptor (TRHR) signaling pathway (AID 1346877)). Details: TRHR-HEK293, TRH-induced calcium fluorescence, antagonist mode; series mostly up to 51.3 µM.
Source text: National Center for Advancing Translational Sciences [NCATS]
NIH Chemical Genomics Center [NCGC]
U.S. Environmental Protection Agency [EPA]
National Institutes of Environmental Health Sciences [NIEHS]
National Toxicology Program [NTP]
U.S. Food and Drug Administration [FDA]
Thyrotropin-releasing hormone (TRH) receptor (TRHR) is a G-protein-coupled receptor which binds the tripeptide thyrotropin releasing hormone. TRHR is found in the brain and, when bound by TRH, acts (through phospholipase C) to increase intracellular inositol trisphosphate. It plays a crucial role in the anterior pituitary where it controls the synthesis and secretion of thyroid stimulating hormone and prolactin. The TRHR-Hek293 assay is a cell-based assay, and it has the potential to screen G protein-coupled receptors. A compound/drug can either activate (agonist) or suppress (antagonist) GPCRs that can be monitored by levels of intracellular calcium. In this assay, the Tox21 10K compound library was screened to identify potential TRHR antagonists.
Tox21 Assay Protocol Summary:
The TRHR-Hek293 cells were dispensed at 1500cells/4uL/well in 1536-well black-clear bottom plates using a Multidrop dispenser. After the assay plates were incubated at a 37 C/5% CO2 incubator for 18 hours, 4 uL of Dye-Loading Solution was added to each well. The plates were incubated at 37 C for 2 hours. For agonist mode, 23 nL of compounds dissolved in DMSO, positive controls or DMSO only was transferred to the assay plate by a pin tool. The fluorescence intensity in the plates was measured using FDSS 7000EX kinetic plate reader for 3 min at 1 sec intervals. For antagonist mode, 23 nL of compounds dissolved in DMSO, positive controls or DMSO only was transferred to the assay plate by a pin tool. After 5 min incubation at room temperature, 1 uL of TRH was added on the top of the cell/compound mixtures to achieve a final agonist concentration of 1 nM. The fluorescence intensity in the plates was measured using FDSS 7000EX kinetic plate reader for 3 min at 1 sec intervals. Each test compound was measured at 15 concentrations and in triplicates.
Potency means the concentration at half of the fitted maximal effect.

Chain of Thyrotropin-releasing hormone receptor (Homo sapiens) (P34981 whole entry, looked up): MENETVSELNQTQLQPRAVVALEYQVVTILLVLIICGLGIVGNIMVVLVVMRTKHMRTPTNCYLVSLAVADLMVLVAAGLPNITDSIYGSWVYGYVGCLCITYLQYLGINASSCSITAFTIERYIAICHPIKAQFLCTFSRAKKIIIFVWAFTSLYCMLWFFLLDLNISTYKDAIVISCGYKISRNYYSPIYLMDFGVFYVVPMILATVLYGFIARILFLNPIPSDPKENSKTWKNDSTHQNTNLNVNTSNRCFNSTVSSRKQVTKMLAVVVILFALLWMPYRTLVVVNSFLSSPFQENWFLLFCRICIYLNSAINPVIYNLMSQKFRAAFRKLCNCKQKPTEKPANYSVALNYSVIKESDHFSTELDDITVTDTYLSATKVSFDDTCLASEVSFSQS

**Q.** `O=c1[nH]c2ccccc2n1C1CCNCC1` was tested. Which Potency did it give?
**A.** inactive

**Q.** How did the Potency turn out when `CN1COCN(Cc2cnc(Cl)s2)/C1=N\[N+](=O)[O-]` was run?
**A.** inactive

**Q.** `ClCCCCCCCl` was tested. Which Potency did it give?
**A.** inactive

**Q.** Which Potency does the source give for `CCOC(=O)N(C)N=O` here?
**A.** inactive

**Q.** How did the Potency turn out when `O=C(O)C(Cl)Br` (stereo not given) was run?
**A.** inactive

**Q.** For `O=c1[nH]c2ccccc2o1`, which Potency is on record?
**A.** inactive

**Q.** With `CS(=O)(=O)Cl` as the compound, how does the Potency read?
**A.** inactive

**Q.** With `Cc1ccc(Cl)c(O)c1` as the compound, how does the Potency read?
**A.** inactive

**Q.** With `C[C@H](CN1CCOCC1)C(C(=O)N1CCCC1)(c1ccccc1)c1ccccc1` as the compound, how does the Potency read?
**A.** inactive

**Q.** `C/C=C/CC#N` was tested. Which Potency did it give?
**A.** inactive

**Q.** For `CC(Cc1ccccc1)NCCn1cnc2c1c(=O)n(C)c(=O)n2C` (stereo not given), which Potency is on record?
**A.** inactive

**Q.** Which Potency does the source give for `COc1ccc(CN2CCNCC2)c(OC)c1OC` here?
**A.** inactive

**Q.** How did the Potency turn out when `O=C(Cl)C(Cl)Cl` was run?
**A.** inactive

**Q.** For `CC(C)(C)c1cc(O)ccc1O`, which Potency is on record?
**A.** inactive

**Q.** Which Potency does the source give for `O=C/C=C/c1ccco1` here?
**A.** inactive

**Q.** How did the Potency turn out when `C=C1C[C@@H]2[C@H](CC[C@]3(C)C(=O)CC[C@@H]23)[C@@]2(C)C=CC(=O)C=C12` was run?
**A.** inactive

**Q.** Which Potency does the source give for `BrCc1ccc(Br)cc1` here?
**A.** inactive

**Q.** How did the Potency turn out when `CCCC(C)C1(CC)C(=O)N=C(S)NC1=O` (stereo not given) was run?
**A.** inactive

**Q.** Which Potency does the source give for `O=C(O)C(F)(F)C(F)(F)C(F)(F)C(F)(F)C(F)(F)C(F)(F)F` here?
**A.** inactive

**Q.** How did the Potency turn out when `O=C(O)CBr` was run?
**A.** inactive

**Q.** With `C=C1CC[C@@]2(O)[C@H]3Cc4ccc(O)c5c4[C@@]2(CCN3CC2CC2)[C@H]1O5` as the compound, how does the Potency read?
**A.** inactive

**Q.** For `NNCc1ccccc1`, which Potency is on record?
**A.** inactive

**Q.** `C=CCc1cc(OC)c2c(c1)OCO2` was tested. Which Potency did it give?
**A.** inactive

**Q.** For `C[C@]12C=CC(=O)C=C1CC[C@@H]1[C@@H]2CC[C@@]2(C)[C@H]1CC[C@]2(C)O`, which Potency is on record?
**A.** inactive

**Q.** How did the Potency turn out when `Cc1ccc(-c2nc3ccc(C)cn3c2CC(=O)N(C)C)cc1` was run?
**A.** inactive

**Q.** How did the activity, negative = inhibition turn out when `CCCCCCC(=O)CCCCCC/C=C/C[C@@H](O)[C@H](O)[C@@](N)(CO)C(=O)O` was run?
**A.** 7.27% [at 10.5 µM] (inactive)

**Q.** For `CCNc1nc(Cl)nc(NC(C)(C)C)n1`, which Potency is on record?
**A.** inactive

**Q.** With `COP(=O)(OC)O/C(C)=C/C(=O)N(C)C` as the compound, how does the Potency read?
**A.** inactive

**Q.** How did the Potency turn out when `CCOC1Oc2ccc(OS(C)(=O)=O)cc2C1(C)C` (stereo not given) was run?
**A.** inactive

**Q.** How did the Potency turn out when `[P]#[In]` was run?
**A.** inactive

**Q.** How did the Potency turn out when `CCCOC(=O)c1cncn1C(C)c1ccccc1` (stereo not given) was run?
**A.** inactive

**Q.** Which Potency does the source give for `CC(C)N(Cc1ccccc1)C(=O)C(C)(C)C` here?
**A.** inactive

**Q.** How did the Potency turn out when `COc1ccc2c(C(=O)c3ccc(Cl)cc3)c(C)n(CC(=O)O)c2c1` was run?
**A.** inactive

**Q.** `CCSC(=O)Cl` was tested. Which Potency did it give?
**A.** inactive

**Q.** With `CCC(=O)OC1(c2ccccc2)CCN(C)CC1` as the compound, how does the Potency read?
**A.** inactive

**Q.** Which Potency does the source give for `CC(C)(N)Cc1ccccc1Cl` here?
**A.** inactive

**Q.** `O=C1C2CC=CCC2C(=O)N1SC(Cl)(Cl)Cl` (stereo not given) was tested. Which Potency did it give?
**A.** inactive and 33.3 µM (active)

**Q.** For `CCOP(=S)(OCC)SCCl`, which Potency is on record?
**A.** inactive

**Q.** `COc1cc(CC(C)N)cc(OC)c1OC` (stereo not given) was tested. Which Potency did it give?
**A.** inactive

**Q.** How did the Potency turn out when `S=C=S` was run?
**A.** inactive
